Test results from PubChem BioAssay (Tox21).
Records with an inconclusive call do not appear. Active and inactive are the calls of the source. Calls come from the whole dose curve; as a rule, active = well fitted cell-killing curve with a large enough effect in the repeat runs; inconclusive = weak or mixed curves, or effect the other way; inactive = no such curve, though single readings can be large or run the other way.
% is set by controls: 0 for no effect and ±100 for the full control effect.

Experiment: qHTS assay to identify small molecule agonists of the farnesoid-X-receptor (FXR) signaling pathway - cell viability counter screen (AID 743218); note: nearly all actives have a fitted effect of over 45% in size
Conditions: FXR-bla HEK293T viability, CellTiter-Glo luminescence, 16 h; series mostly up to 62.6 µM; viability change, negative = cytotoxic: at the top concentration
Description: U.S. Tox21 Program National Center for Advancing Translational Sciences [NCATS] NIH Chemical Genomics Center [NCGC] U.S. Environmental Protection Agency [EPA] National Institutes of Environmental Health Sciences [NIEHS] National Toxicology Program [NTP] U.S. Food and Drug Administration [FDA] Tox21 Assay Overview: The farnesoid-X-receptor (FXR), a nuclear hormone receptor, is highly expressed in liver, intestine, kidney and adrenal cortex. Natural ligands of FXR are the bile acids (Cholic acid, Chenodeoxy cholic acid etc). FXR is an important regulator of diverse metabolic pathways, including the bile acid homeostasis, lipid and glucose metabolisms. FXR regulates the expression of target genes by binding either as a monomer or as a heterodimer with the retinoid X receptor (RXR). Numerous studies have reported that FXR exerts protective function during cholestasis, diabetes, liver regeneration, and cancer. To identify compounds that activate FXR signaling, GeneBLAzer FXR-UAS-bla HEK 293T cell line (Invitrogen, Carlsbad, CA) containing a beta-lactamase reporter gene under the control of a UAS response element was used to screen the Tox21 10K compound library. The cytotoxicity of the Tox21 compound library against the FXR-bla cell line was tested in parallel by measuring the cell viability using CellTiter-Glo assay in the same wells.
Tox21 Assay Protocol Summary: FXR-bla cells were dispensed at 5000 cells/5uL/well in 1536-well black wall/clear bottom plates using a Multidrop Combi (Thermo Fisher Scientific, Waltham, MA) dispenser. After the assay plates were incubated at 37 C and 5% CO2 for 5 h, 23 nL of compounds dissolved in DMSO, positive controls or DMSO only was transferred to the assay plate by a Pintool station (Kalypsys, San Diego, CA). The assay plates were incubated at 37C for 16 h. After 1 uL of LiveBLAzerTM B/G FRET substrate was added using a Bioraptr Flying Reagent Dispenser (FRD) workstation (Beckman Coulter, Indianapolis, IN), the plates were incubated at room temperature for 2 h, and fluorescence intensity was measured by an Envision plate reader (PerkinElmer, Shelton, CT). For cell viability readout that measures cytotoxicity, 4uL/well of CellTiter-Glo reagent was added into the assay plates using a Bioraptr FRD. After 30 min incubation at room temperature, the luminescence intensity in the plates was measured using a ViewLux plate reader (PerkinElmer).
In the case of `CC(C)NCC(O)COc1cccc2[nH]ccc12` (stereo not given), the “viability change, negative = cytotoxic” value is reported as 2.15% (inactive). With `c1ccc2nccnc2c1` the “viability change, negative = cytotoxic” value was -2.21% [at 81.1 µM] (inactive). With `CC(C)(C)c1n[nH]c(=S)n(N)c1=O` the “viability change, negative = cytotoxic” value was 14.9% (inactive). For `CCN1CCc2nc(N)oc2CC1`, the “viability change, negative = cytotoxic” value was 1.79% (inactive). In the case of `NCCS`, the “viability change, negative = cytotoxic” value is reported as 4.2% (inactive). For `CC(=O)Nc1cccc(C)c1`, the “viability change, negative = cytotoxic” value was -0.147% [at 81.1 µM] (inactive). With `CC(COC(C)(C)C)OCCCO` (stereo not given) the “viability change, negative = cytotoxic” value was -9.73% (inactive). With `CC(=O)Nc1ccc(S(=O)(=O)Cl)cc1` the “viability change, negative = cytotoxic” value was 4.87% (inactive). In the case of `CNS(=O)(=O)CCc1ccc2[nH]cc(C3CCN(C)CC3)c2c1`, the “viability change, negative = cytotoxic” value is reported as -1.32% (inactive). For `Nc1nnc(-c2cccc(Cl)c2Cl)c(N)n1`, the “viability change, negative = cytotoxic” value was 1.43% (inactive). With `O=C(O)c1cc(Cl)cc([N+](=O)[O-])c1Cl` the “viability change, negative = cytotoxic” value was 14.6% (inactive). For `O=C(c1ccc(O)cc1)c1ccc(O)c(O)c1O`, the “viability change, negative = cytotoxic” value was -4.1% [at 81.1 µM] (inactive). For `N[C@@H](CCC(=O)Nc1ccc([N+](=O)[O-])cc1)C(=O)O`, the “viability change, negative = cytotoxic” value was 11.2% (inactive). For `CCc1ccc(C=O)cc1`, the “viability change, negative = cytotoxic” value was 0.779% (inactive). With `O=S(O)(O)=S` the viability change, negative = cytotoxic was 3.63% [at 5.95 µM] (inactive). In the case of `NS(=O)(=O)c1cc2c(cc1Cl)CN(C1CCCCC1)C2=O`, the “viability change, negative = cytotoxic” value is reported as -13.5% (inactive). In the case of `NCCN1CCOCC1`, the “viability change, negative = cytotoxic” value is reported as 0.765% (inactive). For `CC(C)(C)c1cc(CCC(=O)NN)cc(C(C)(C)C)c1O`, the “viability change, negative = cytotoxic” value was -17.8% (inactive). For `C=C(C)C(=O)OCc1ccccc1`, the “viability change, negative = cytotoxic” value was -9.63% (inactive). With `Cc1cccc(C)c1OCC(C)N` (stereo not given) the “viability change, negative = cytotoxic” value was -25.7% (inactive). With `C[Si](C)(C)C` the “viability change, negative = cytotoxic” value was -10.8% (inactive). For `CC(C)(C)OC(=O)c1ccc(O)cc1`, the “viability change, negative = cytotoxic” value was 6.88% (inactive). With `CC(C)c1ccc2cc(C(C)C)ccc2c1` the “viability change, negative = cytotoxic” value was 48.1% (inactive). With `COC(=O)CCCCCCCC(=O)OC` the “viability change, negative = cytotoxic” value was -21.8% (inactive). For `CCOCCOC(=O)/C=C/c1ccc(OC)cc1`, the “viability change, negative = cytotoxic” value was -2.47% (inactive). In the case of `COc1cc(C(=S)N2CCOCC2)cc(OC)c1OC`, the “viability change, negative = cytotoxic” value is reported as 15.8% (inactive). In the case of `CCCCCCCCC(=O)Cl`, the “viability change, negative = cytotoxic” value is reported as 7.22% [at 81.1 µM] (inactive). With `CN(CCOc1ccc(NS(C)(=O)=O)cc1)CCc1ccc(NS(C)(=O)=O)cc1` the “viability change, negative = cytotoxic” value was 7.37% (inactive). With `COc1cc2c(cc1OC)[C@@H]1CC(=O)[C@@H](CC(C)C)CN1CC2` the “viability change, negative = cytotoxic” value was 1.92% (inactive). With `CNC(=O)[C@H]1O[C@@H](n2cnc3c(NCc4cc(Cl)ccc4OCc4cc(C)no4)ncnc32)[C@H](O)[C@@H]1N` the “viability change, negative = cytotoxic” value was 14.7% (inactive). With `COC(=O)CCc1ccc(OCC(O)CNC(C)C)cc1` (stereo not given) the “viability change, negative = cytotoxic” value was -5.02% (inactive). With `OCCN(CCO)c1cccc(Cl)c1` the “viability change, negative = cytotoxic” value was -12.8% (inactive). In the case of `O=C(OCC1(COC(=O)c2cccnc2)CCCC(COC(=O)c2cccnc2)(COC(=O)c2cccnc2)C1O)c1cccnc1`, the “viability change, negative = cytotoxic” value is reported as 8.71% (inactive). In the case of `CCCCNC1CC(C)(C)NC(C)(C)C1`, the “viability change, negative = cytotoxic” value is reported as 9.15% (inactive). For `CN(C)CCOCCO`, the “viability change, negative = cytotoxic” value was 17.4% (inactive). In the case of `OC[C@H](Cc1cccc(O)c1)[C@H](CO)Cc1cccc(O)c1`, the “viability change, negative = cytotoxic” value is reported as 15.3% [at 81.1 µM] (inactive). With `C[Si](C)=O` the viability change, negative = cytotoxic was 5.27% [at 5.95 µM] (inactive). With `CCCCCCCCOS(=O)(=O)O` the “viability change, negative = cytotoxic” value was 5.35% (inactive). With `O=C(OCC(COC(=O)c1cccnc1)(COC(=O)c1cccnc1)COC(=O)c1cccnc1)c1cccnc1` the “viability change, negative = cytotoxic” value was 6.55% (inactive). With `O=C(O)Cc1cn(-c2ccccc2)nc1-c1ccc(Cl)cc1` the “viability change, negative = cytotoxic” value was 17.9% (inactive).
